# Hits are enriched below; roughly 10% of the tested compounds scored in any of these assays.
# ALDH1A1 inh-1: ALDH1A1 (human) enzyme inhibition. 220,000 compounds, 7.3% hits. Potency, µM (titrated, usually from 75.3 µM), inactives show at the highest dose activity, negative = inhibition, hits mostly inhibitors. Purified ALDH1A1, NADH fluorescence, propionaldehyde substrate. P00352;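 note: potency is the fitted concentration of half-maximal effect; plate controls were no enzyme wells and a reference inhibitor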
# Target sequence (P00352 whole entry, looked up): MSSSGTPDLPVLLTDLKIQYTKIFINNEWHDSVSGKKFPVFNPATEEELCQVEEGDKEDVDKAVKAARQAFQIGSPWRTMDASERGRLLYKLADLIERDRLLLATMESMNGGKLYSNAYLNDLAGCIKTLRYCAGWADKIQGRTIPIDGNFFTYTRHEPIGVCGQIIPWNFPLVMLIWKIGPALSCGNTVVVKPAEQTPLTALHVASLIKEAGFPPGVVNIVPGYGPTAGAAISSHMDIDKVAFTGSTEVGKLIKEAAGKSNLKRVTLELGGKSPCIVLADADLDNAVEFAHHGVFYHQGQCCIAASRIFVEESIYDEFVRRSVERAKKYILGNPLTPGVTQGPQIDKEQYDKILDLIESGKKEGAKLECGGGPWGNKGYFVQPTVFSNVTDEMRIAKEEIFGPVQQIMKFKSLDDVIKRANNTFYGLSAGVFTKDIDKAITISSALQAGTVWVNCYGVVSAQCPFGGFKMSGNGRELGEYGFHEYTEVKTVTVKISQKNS
# LMNA splice mod: modulators of lamin A splicing; HeLa LMNA splicing GFP/RFP minigene ratio, 48 h; Potency, µM (highest dose often 46.1 µM), for the others: at the top dose ratio change, negative = inhibition, hits mostly inhibitors; 200,000 compounds, 0.01% hits; active = well fitted inhibition curve with a large enough effect in the signal ratio, with a control signal flat, not every such curve was filed as active; inconclusive = small, poorly fitted or top-dose-only effect, or effect the other way, or a change in a side signal; the % refers to the signal ratio; note: potency is the fitted concentration of half-maximal effect; % is set by controls: 0 for no effect and ±100 for the full control effect
#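 S3 HeLa cells stably expressing lamin A-EGFP splicing minigene plus DsRed2, 600 cells/well, 48 h compound exposure at 37C. Laser-scanning cytometry; analysed as GFP (500-530 nm)/RFP (575-640 nm) total intensity ratio; 0.5% DMSO vehicle.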
# PNC inhibitor: perinucleolar compartment assembly inhibition; PC3M PTB-GFP, PNC prevalence imaging, 16 h; hits give low values; activity change (PNC), negative = inhibition, % at 10 µM; 140,000 compounds, 3.1% hits;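 active = readout at or below -70, meaning at least 70% loss of cells showing the perinucleolar compartment, a nuclear body marking cancer cells; inconclusive = readout between -30 and a set limit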;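 note: plate controls were DMSO wells for no effect and camptothecin positive control wells for full effect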
#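 Read-out is percentage of cells bearing a perinucleolar compartment, from automated 20x imaging of fixed, Hoechst-stained PC3M PTB-GFP cells. Cells were seeded 4 h, then exposed 16 h to compound (23 nl of library stock) in duplicate plates.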
# IMPase cell inh: membrane-permeable compound that blocks inositol monophosphatase; 120,000 tested, under 10 active; inhibition (IP1 accumulation), % at 46.1 µM; CHO-M1 cells, IP1 accumulation, HTRF TR-FRET ratio; AID 901; active = well fitted curve in the direction sought with a large enough effect in the signal ratio, not every such curve was filed as active; inconclusive = small, poorly fitted or top-dose-only effect, or a change in a side signal; inactive = no such curve, though single readings can be large or run the other way; the % refers to the signal ratio;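 note: cells stimulated with carbachol in lithium chloride buffer; plate controls were DMSO basal wells for no effect and reference inhibitor wells for full effect; higher means more IMPase inhibition seen as more IP1 and lower FRET ratio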
#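 The IP-One HTRF competitive assay in carbachol-stimulated CHO-M1 cells quantifies cellular IP1. Compounds spanned up to 46 uM final, and activity is expressed as AC50 from concentration-response fits of the ratio and donor data.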
# HPGD inh: inhibitors of human 15-hydroxyprostaglandin dehydrogenase (HPGD) | Potency, µM, for inactives: top-dose activity change, negative = inhibition, hits mostly inhibitors | purified HPGD, NADH fluorescence kinetic, PGE2 substrate | 150,000 compounds, 4.3% hits | P15428; note: potency is the fitted concentration of half-maximal effect; % is set by controls: 0 for no effect and ±100 for the full control effect
#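 NADH formation kinetics: reaction with 30 uM PGE2 and 1 mM NAD+ (final), 20 nM enzyme, Tris-HCl pH 8 with Tween 20, after 15 min compound preincubation at room temperature. Fluorescence change, last versus first of five reads.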
# Luc counter: Kinase-Glo luciferase inhibition (counter-screen); Q27757; 200,000 compounds, 0.28% hits; Kinase-Glo luciferase, ATP luminescence, 8 min; Potency, µM (doses to about 38.3 µM), inactives show at the highest dose activity change, negative = inhibition, usual class: inhibitors; active = well fitted inhibition curve with a large enough effect; inconclusive = small, poorly fitted or top-dose-only effect; note: potency is the fitted concentration of half-maximal effect; % is set by controls: 0 for no effect and ±100 for the full control effect; nearly all actives have a fitted effect of over 60% in size
#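 Compounds were added to a substrate mix at pH 7.2 (50 mM imidazole, 10 uM ATP, within the enzyme's linear range), followed by Kinase-Glo detection reagent; luminescence was measured after 8 minutes at ambient temperature.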
# ALDH1A1 inh-2: Confirms inhibition of human ALDH1A1 with counterscreen | shares compounds with ALDH1A1 inh-1 | purified ALDH1A1, NADH fluorescence, propionaldehyde/NAD+ | Potency, µM (titrated, usually from 57.1 µM), inactives show top-dose activity change, negative = inhibition, usual class: inhibitors | 90 compounds, 90% hits | AID 493210; calls by dose curve
# An asterisk follows results filed as active; ? = inconclusive; . = no result given; [ ] = another dose, or the depositor's remark. Unless noted, calls come from the whole dose curve; as a rule, active = well fitted inhibition curve with a large enough effect (not every such curve was filed as active); inconclusive = small, poorly fitted or top-dose-only effect, or another doubt; inactive = no such curve, though single readings can be large or run the other way.
SMILES,ALDH1A1 inh-1,LMNA splice mod,PNC inhibitor,IMPase cell inh,HPGD inh,Luc counter,ALDH1A1 inh-2
O=C(CC(Nc1ccccc1Cl)C(=O)O)c1ccccc1 (centres undefined),0.13µM*,.,.,.,.,-2%,-24%
O=C(N/N=C1/C[C@@H](O)[C@@H](O)[C@@H]2[C@@H]3C(=O)N(Cc4ccccc4)C(=O)[C@H]3CC[C@H]12)OCc1ccccc1,14%[13.5 µM],.,.,.,.,.,.
CC(C)c1cnc2c(c1SCC(=O)NCc1ccccc1Cl)c(=O)n(C)c(=O)n2C,.,-4%[46 µM],.,.,.,.,.
CCN(CC)C(=O)CSc1nc2ccccc2c(=O)n1CCC(=O)NCc1ccc(F)cc1,1µM*,-2%,3,-3[1.84 µM],?,2%,2µM*
CCCCC/C=C\C/C=C\C/C=C\C/C=C\CCCC(=O)O[C@H](COCCCCCCCCCCCCCCCC)COP(=O)([O-])OCC[N+](C)(C)C,?,.,.,.,-13%,-3%,.
O=C(CN1CCN(C2CCCCC2)CC1)Nc1ccccc1-c1ccccc1,6.3µM*,-7%,-18,1,0%,5%,?
CCOc1ccc(Br)cc1S(=O)(=O)Nc1ccc(Cl)c(S(=O)(=O)N(CC)c2ccccc2)c1,13%,?,0,.,-6%,-3%,.

# Bioassay records from PubChem BioAssay.
